Test systems include HCT-15 colon; HT29 colon; SNB-75 CNS; SNB-19 CNS; U251 CNS; PC-3 prostate; SK-MEL-5 melanoma; UACC-62 melanoma; LOX IMVI melanoma; SK-MEL-28 melanoma.
Assay in all cases: NCI-60 one-dose screen, 48 h (100 = growth as untreated, 0 = no growth, -100 = all killed)
What all share (details): 10 µM unless noted

Where “and” joins values, the source holds several entries; their conditions need not be identical. Equal values may be shown once. About 83,000 compounds went through this panel and 20% of them were active in at least one assay; those are over-represented in the sample as a whole.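 A percent growth of 40 corresponds to 60% growth inhibition; 0 means no net growth; -100 means all cells died. Active threshold: below 10.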 Calls of active or inactive are those of the source.

On to `Cc1ccc(N2CCN(CCC#N)CC2)cc1`, for which the growth was 97.2% (inactive) in the test on HCT-15 colon; 103% (inactive) with HT29 colon; 79.5% (inactive) in the test on SNB-75 CNS; 87.9% (inactive) in the test with SNB-19 CNS; 97.8% (inactive) in the test with U251 CNS; 92.5% (inactive) in the test on PC-3 prostate. The growth in the test on SK-MEL-5 melanoma was 82% (inactive); in the test on UACC-62 melanoma it was 98.6% (inactive); in the test on LOX IMVI melanoma, 101% (inactive); with SK-MEL-28 melanoma, 98.7% (inactive).

On to `CCCCS(=O)(=O)Cl`, for which the growth with HCT-15 colon was 108% (inactive); in the test on HT29 colon, 113% (inactive); with SNB-75 CNS, 93.5% (inactive); in the test with SNB-19 CNS, 110% (inactive); in the test with U251 CNS, 105% (inactive); with PC-3 prostate it was 89.6% (inactive). Besides, the growth in the test with SK-MEL-5 melanoma was 98.2% (inactive); with UACC-62 melanoma it was 106% (inactive); in the test on LOX IMVI melanoma, 99.9% (inactive); in the test with SK-MEL-28 melanoma, 107% (inactive).

Regarding `CCCC[C@H]1C(=O)O[C@H](C)[C@H](NC(=O)c2cccc(NC=O)c2O)C(=O)O[C@@H](C)[C@@H]1OC(=O)CC(C)C`, the growth is 39.9% (inactive) with HCT-15 colon; 49.5% (inactive) in the test on HT29 colon; 56.8% (inactive) in the test on SNB-75 CNS; 44.4% (inactive) in the test on SNB-19 CNS; 42.9% (inactive) with U251 CNS; 32.9% (inactive) with PC-3 prostate. Besides, the growth was -5.18% (active) in the test on SK-MEL-5 melanoma, 34% (inactive) with UACC-62 melanoma, 32.9% (inactive) with LOX IMVI melanoma and 83.9% (inactive) with SK-MEL-28 melanoma.

Consider `O=[N+]([O-])c1cc(Br)c(O)c(Br)c1`, for which the growth with HCT-15 colon is 100% (inactive); with HT29 colon, 95.6% (inactive); with SNB-75 CNS it was 102% (inactive); in the test with SNB-19 CNS it was 102% (inactive); in the test on U251 CNS it was 99.8% (inactive); in the test on PC-3 prostate it was 96.7% (inactive). Further, the growth in the test on SK-MEL-5 melanoma is 98% (inactive); with UACC-62 melanoma, 105% (inactive); in the test on LOX IMVI melanoma it was 101% (inactive); in the test on SK-MEL-28 melanoma it was 120% (inactive).

Take `Clc1ccc(COC(Cn2ccnc2)c2ccc(Cl)cc2Cl)c(Cl)c1` (stereo not given): the growth in the test on HCT-15 colon was 41.9% (inactive) and 46.2% (inactive); in the test with HT29 colon, 23.4% (inactive) and 31% (inactive); in the test with SNB-75 CNS it was 78.6% (inactive) and 90.2% (inactive); in the test on SNB-19 CNS it was 83.4% (inactive) and 83.8% (inactive); with U251 CNS, 45.5% (inactive) and 69.4% (inactive); in the test with PC-3 prostate, 40.9% (inactive) and 39.3% (inactive). Further, the growth with SK-MEL-5 melanoma is 39% (inactive) and 3.49% (active); in the test on UACC-62 melanoma, 41.5% (inactive) and 52.1% (inactive); in the test with LOX IMVI melanoma it was 34% (inactive) and 47.6% (inactive); in the test with SK-MEL-28 melanoma it was 81.5% (inactive).

Turning to `COc1ccc2c(c1)c(-c1nc(-c3c[nH]c4ncccc34)cs1)cn2CCCCN1CCOCC1`, the growth was -31.7% (active) in the test with HCT-15 colon; -84.4% (active) in the test on HT29 colon; 40.1% (inactive) with SNB-75 CNS; 52.4% (inactive) in the test on SNB-19 CNS; 4.84% (active) in the test with U251 CNS; 30.1% (inactive) in the test on PC-3 prostate. For the same molecule, the growth in the test with SK-MEL-5 melanoma is 26% (inactive); in the test with UACC-62 melanoma, 20.4% (inactive); in the test on LOX IMVI melanoma it was -34.7% (active); in the test on SK-MEL-28 melanoma it was -90.3% (active).

On to `CC[C@H](C)[C@H]1O[C@]2(C=C[C@@H]1C)C[C@@H]1C[C@@H](C/C=C(\C)[C@@H](O[C@H]3C[C@H](OC)[C@@H](O[C@H]4C[C@H](OC)[C@@H](NC)[C@H](C)O4)[C@H](C)O3)[C@@H](C)/C=C/C=C3\CO[C@@H]4[C@H](O)C(C)=C[C@@H](C(=O)O1)[C@]34O)O2`, for which the growth is -70.2% (active) in the test on HCT-15 colon; -64.3% (active) in the test on HT29 colon; -72.7% (active) in the test with SNB-75 CNS; 13.7% (inactive) in the test on SNB-19 CNS; -88.7% (active) with U251 CNS; -16.2% (active) in the test with PC-3 prostate. Moreover, the growth in the test on SK-MEL-5 melanoma was -95.5% (active); in the test on UACC-62 melanoma it was -53.1% (active); with LOX IMVI melanoma, -92.3% (active); in the test on SK-MEL-28 melanoma it was -79.2% (active).

Regarding `CN1CCc2cc3c(cc2C1O)OCO3` (stereo not given), the growth with HCT-15 colon is 98.9% (inactive) and 94% (inactive); in the test with HT29 colon it was 96.1% (inactive) and 108% (inactive); in the test with SNB-75 CNS, 81.1% (inactive) and 104% (inactive); in the test on SNB-19 CNS it was 123% (inactive) and 100% (inactive); in the test with U251 CNS, 90.6% (inactive) and 103% (inactive); with PC-3 prostate it was 77% (inactive) and 89.3% (inactive). Moreover, the growth in the test on SK-MEL-5 melanoma is -13.9% (active) and 105% (inactive); with UACC-62 melanoma, 34.2% (inactive) and 94.5% (inactive); in the test with LOX IMVI melanoma, 71.4% (inactive) and 102% (inactive); in the test on SK-MEL-28 melanoma, 94.7% (inactive) and 115% (inactive).

`C[C@]12CCc3sc(Nc4ccc(OC(F)(F)F)cc4)nc3C1=CC[C@@H]1[C@@H]2CC[C@]2(C)C(=O)CC[C@@H]12`: the growth was 38.3% (inactive) with HCT-15 colon; 13% (inactive) with HT29 colon; 68.6% (inactive) in the test on SNB-75 CNS; 56.5% (inactive) in the test with SNB-19 CNS; 34.1% (inactive) in the test with U251 CNS; 38.6% (inactive) with PC-3 prostate. Besides, the growth was 95.9% (inactive) in the test with SK-MEL-5 melanoma, 63.4% (inactive) with UACC-62 melanoma, 34.8% (inactive) with LOX IMVI melanoma and 65.3% (inactive) in the test on SK-MEL-28 melanoma.

In the case of `CCC(=O)C(CC(C)[N+](C)(C)C)(c1ccccc1)c1ccccc1` (stereo not given), the growth in the test on HCT-15 colon was 97.6% (inactive); in the test with HT29 colon, 108% (inactive); with SNB-75 CNS it was 93.8% (inactive); in the test with SNB-19 CNS, 96.8% (inactive); with U251 CNS it was 97.9% (inactive); with PC-3 prostate, 103% (inactive). The growth is 97.2% (inactive) with SK-MEL-5 melanoma, 101% (inactive) in the test on UACC-62 melanoma, 96.7% (inactive) in the test with LOX IMVI melanoma and 106% (inactive) in the test on SK-MEL-28 melanoma.

For `CC12CCC3C(CCC4CC(O)CCC43C)C1CCC2=O` (stereo not given), the growth with HCT-15 colon is 91.4% (inactive); in the test on HT29 colon it was 102% (inactive); in the test with SNB-75 CNS, 109% (inactive); in the test with SNB-19 CNS, 112% (inactive); in the test on U251 CNS, 95.9% (inactive); in the test with PC-3 prostate, 99.6% (inactive). The growth with SK-MEL-5 melanoma was 101% (inactive); in the test with UACC-62 melanoma it was 98.9% (inactive); in the test with LOX IMVI melanoma, 92% (inactive); in the test with SK-MEL-28 melanoma, 189% (inactive).

As to `OCCNC1CCCCC1`, the growth in the test on HCT-15 colon was 98.7% (inactive); in the test on HT29 colon, 109% (inactive); with SNB-75 CNS, 96.3% (inactive); with SNB-19 CNS it was 105% (inactive); with U251 CNS it was 106% (inactive); in the test on PC-3 prostate, 103% (inactive). Also, the growth was 103% (inactive) in the test on SK-MEL-5 melanoma, 97.2% (inactive) in the test with UACC-62 melanoma, 104% (inactive) with LOX IMVI melanoma and 104% (inactive) with SK-MEL-28 melanoma.

With `CN(C)c1ccc([N+](=O)[O-])c([N+](=O)[O-])c1`, the growth is 110% (inactive) and 100% (inactive) in the test with HCT-15 colon; 109% (inactive) and 102% (inactive) in the test with HT29 colon; 93% (inactive) and 86.4% (inactive) in the test with SNB-75 CNS; 106% (inactive) and 102% (inactive) in the test on SNB-19 CNS; 101% (inactive) and 96.9% (inactive) in the test on U251 CNS; 105% (inactive) and 100% (inactive) in the test on PC-3 prostate. Also, the growth with SK-MEL-5 melanoma was 101% (inactive) and 97% (inactive); in the test on UACC-62 melanoma it was 97.6% (inactive) and 90.3% (inactive); in the test with LOX IMVI melanoma, 93% (inactive); in the test with SK-MEL-28 melanoma, 104% (inactive).
